Experimental data from the supplement of paper PMC13380429.

System: Vero E6 infected with SARS-CoV-2
Assay: inhibition of SARS-CoV-2 cytopathic effect; higher = more antiviral protection, active = above 15
Details: 48 h

Measured: inhibition of SARS-CoV-2 cytopathic effect

Cc1c(CN(C)C(=O)/C=C/c2cnc3c(c2)CCC(=O)N3)oc2ccccc12
inactive: 1 nM 0.18% | 8.33 nM -1.15% | 100 nM 1.59% | 833.33 nM 0.21% | 10000 nM -1.4%

C=CCN1CC[C@]23c4c5ccc(O)c4O[C@H]2[C@@H](OCCOCCOCCOCCOCCOCCOCCOC)CC[C@@]3(O)[C@H]1C5 [naloxegol]
inactive: 1 nM 2.88% | 8.33 nM 0.75% | 100 nM 1.49% | 833.33 nM 0.6% | 10000 nM -1.7%

CCn1cc(C(=O)O)c(=O)c2ccc(C)nc21 [nalidixic-acid]
inactive: 1 nM 0.83% | 8.33 nM 1.11% | 100 nM 0.89% | 833.33 nM 0.77% | 10000 nM -0.57%

C[N+]1(C)[C@@H]2C[C@@H](OC(=O)[C@H](CO)c3ccccc3)C[C@H]1[C@@H]1O[C@@H]12 [methscopolamine]
inactive: 1 nM -1.29% | 8.33 nM -0.27% | 100 nM 1.56% | 833.33 nM 0.62% | 10000 nM 1.83%

Cc1cc2sc(NC(=O)Cc3ccccc3)nc2cc1Cl
inactive: 1 nM 2.05% | 8.33 nM 2.12% | 100 nM 2.19% | 833.33 nM 0.81% | 10000 nM 3.87%

CC(=O)c1ccc2c(c1)[C@H](NC(=O)c1ccc(F)c(Cl)c1)[C@H](O)C(C)(C)O2 [tonabersat]
inactive: 1 nM -2.31% | 8.33 nM -1.2% | 100 nM -0.8% | 833.33 nM 1.11% | 10000 nM -2.32%

O=C(O)c1cc(O)c2c(c1)[C@H]([C@H]1c3cc(C(=O)O)cc(O)c3C(=O)c3c(O[C@@H]4O[C@H](CO)[C@@H](O)[C@H](O)[C@H]4O)cccc31)c1cccc(O[C@@H]3O[C@H](CO)[C@@H](O)[C@H](O)[C@H]3O)c1C2=O [sennoside-A]
inactive: 1 nM -3.2% | 8.33 nM 0% | 100 nM 0.82% | 833.33 nM 0.38% | 10000 nM -2.08%

CNC(=O)Oc1cccc2ccccc12 [carbaril]
inactive: 1 nM -0.49% | 8.33 nM -0.59% | 100 nM 0.05% | 833.33 nM 1.22% | 10000 nM -0.51%

Cc1nn(C)c2c1C(c1ccc(C(F)(F)F)cc1)C(C#N)=C(N)O2 (stereo not given)
inactive: 1 nM -1.05% | 8.33 nM -1.78% | 100 nM -1.6% | 833.33 nM -1.63% | 10000 nM 2.56%

O=C(CNC(=O)c1ccc(Cl)cc1)NO [benurestat]
inactive: 1 nM -3.63% | 8.33 nM -2.49% | 100 nM -1.54% | 833.33 nM -0.58% | 10000 nM 0.4%
